The source of these data is PubChem BioAssay (NCATS).

The nature of assay [1]: Natriuretic polypeptide receptor (hNpr1) antagonism - Pilot counterscreen GloSensor control cell line (AID 1347045; calls by dose curve; also: series mostly up to about 38 µM). A digest of the protocol:
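The SNP-driven cGMP luminescence signal (50 uM, 20 min, room temperature) was measured in GloSensor HEK293 control cells. Compounds were tested as a LOPAC titration series and preincubated for 30-50 min.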
Background: Counterscreens check selectivity or assay interference.

Assay [2] addresses Atrial natriuretic peptide receptor 2 (Homo sapiens) (UniProt P20594). As to the kind of experiment: Natriuretic polypeptide receptor (hNpr2) antagonism - Pilot subtype selectivity assay (AID 1347050; calls by dose curve). A digest of the protocol:
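Luminescence from a genetically encoded cGMP luciferase biosensor in hNpr2-expressing HEK293 cells is read before and 20 min after adding 1 nM hNppC. Test compounds, in interplate 1:5 titrations, are added 30-50 min ahead of the agonist.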

For assay [3], the target named is Parathyroid hormone/parathyroid hormone-related peptide receptor (Homo sapiens) (UniProt Q03431). As to the kind of experiment: qHTS for PTHR1 Agonists: Optimization Screen against the NCGC LOPAC library (AID 1347079).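 Also: GloSensor cAMP luminescence in HEK-293 GP2 cells expressing human PTHR1 with IBMX.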 A digest of the protocol: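 Signal increase flags agonism. GP2 cells, derived from HEK-293, express human PTHR1 and a GloSensor cAMP construct.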
In general terms: In qHTS, concentration-response curves come from the screen itself.

Assay [4] can be described thus: qHTS of pediatric cancer cell lines to identify multiple opportunities for drug repurposing: Primary screen for TC32 cells (AID 1347089). Also: nearly all actives have a fitted effect of over 60% in size. A digest of the protocol: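 A viability screen of TC32 cells was run over 48 h, with primary MIPE doses spanning 0.78 nM–46 µM and NPC doses 0.59 nM–46 µM. ATP luminescence (CellTiter-Glo) served as the read-out.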
Assay [5] is described as follows: qHTS of pediatric cancer cell lines to identify multiple opportunities for drug repurposing: Primary screen for DAOY cells (AID 1347090). Also: nearly all actives have a fitted effect of over 55% in size. Also: potency is read from the fitted curve at half-maximal effect. A digest of the protocol: (§1)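 Viability measured as metabolically active cells via CellTiter-Glo luminescence following 48 hours of compound exposure, 11-point dilutions in confirmatory testing. 500-1,000 cells/well plated 5 hours before dosing; controls were DMSO and 2.3 µM bortezomib.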

The nature of assay [6]: qHTS of pediatric cancer cell lines to identify multiple opportunities for drug repurposing: Primary screen for SJ-GBM2 cells (AID 1347091). Also: potency is read from the fitted curve at half-maximal effect. A digest of the protocol: as §1
Assay [7] can be described thus: qHTS of pediatric cancer cell lines to identify multiple opportunities for drug repurposing: Primary screen for BT-37 cells (AID 1347094). Also: potency is read from the fitted curve at half-maximal effect. An outline of the steps:
(§2)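 Phenotypic viability qHTS, 48 h compound exposure, CellTiter-Glo luminescence read-out; multi-concentration dosing so that potency and efficacy derive directly from the primary screen's curves.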

Assay [8] is described as follows: qHTS of pediatric cancer cell lines to identify multiple opportunities for drug repurposing: Primary screen for NB-EBc1 cells (AID 1347095). Also: potency is read from the fitted curve at half-maximal effect. A digest of the protocol: as §2
Assay [9] is described as follows: qHTS of pediatric cancer cell lines to identify multiple opportunities for drug repurposing: Primary screen for Saos-2 cells (AID 1347097). Also: nearly all actives have a fitted effect of over 40% in size. Also: potency is read from the fitted curve at half-maximal effect. An outline of the steps: as §2
A short description of assay [10]: qHTS of pediatric cancer cell lines to identify multiple opportunities for drug repurposing: Primary screen for SK-N-SH cells (AID 1347098). Also: nearly all actives have a fitted effect of over 65% in size. Also: potency is read from the fitted curve at half-maximal effect. A digest of the protocol: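 Cells (500-1,000/well) rested 5 h, then received compounds for 48 h; metabolically active cells were measured by CellTiter-Glo luminescence. Final concentrations spanned up to 46 µM (MIPE, 11-point) or 0.59 nM-46 µM (NPC, 8-point) in primary screens, 11-point in follow-ups.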

Assay [11] in a line: qHTS of pediatric cancer cell lines to identify multiple opportunities for drug repurposing: Primary screen for NB1643 cells (AID 1347099). Also: nearly all actives have a fitted effect of over 50% in size. Also: potency is read from the fitted curve at half-maximal effect. An outline of the steps: as §2
The nature of assay [12]: P-glycoprotein substrates identified in KB-8-5-11 adenocarcinoma cell line, qHTS therapeutic library screen (AID 1346987). Also: nearly all actives have a fitted effect of over 65% in size. Also: potency is read from the fitted curve at half-maximal effect. An outline of the steps:
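Human cervical adenocarcinoma KB-8-5-11 cells, selected in colchicine to over-express P-gp and assayed without it, were exposed for 72 h to titrated compounds. An ATP-based luminescent viability signal gave AC50.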

Assay [13] in a line: qHTS of pediatric cancer cell lines to identify multiple opportunities for drug repurposing: Primary screen for SK-N-MC cells (AID 1347093). Also: potency is read from the fitted curve at half-maximal effect. A digest of the protocol:
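Metabolically active cells were quantified by ATP-dependent luminescence (CellTiter-Glo, 15 min at room temperature) following 48 h treatment. Cells had been plated at 500-1,000 per well and settled for 5 h beforehand.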

Assay [14] can be described thus: NS1 protein of Zika virus - qHTS assay to identify small molecule inhibitors in human HEK 293 cells (AID 1347053). Also: nearly all actives have a fitted effect of over 55% in size. Also: potency is read from the fitted curve at half-maximal effect. A digest of the protocol:
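TR-FRET signal from two anti-ZIKV NS1 antibodies quantified NS1 in HEK 293 cells 24 h after MR766 infection at MOI = 0.5; compounds were added 1 h before virus. Uninfected cells and infected cells defined the NS1 normalization range.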

The nature of assay [15]: qHTS of pediatric cancer cell lines to identify multiple opportunities for drug repurposing: Primary screen for A673 cells (AID 1347092). Also: nearly all actives have a fitted effect of over 45% in size. Also: potency is read from the fitted curve at half-maximal effect. An outline of the steps:
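Titration-based qHTS on A673 cells: MIPE compounds spanned 11 points (0.78 nM to 46 µM final), NPC compounds 8 points (0.59 nM to 46 µM final). Viability after 48 h was measured by ATP luminescence.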

Assay [16] deals with T1, Tyrosine-protein phosphatase non-receptor type substrate 1 (Homo sapiens) + Leukocyte surface antigen CD47 (Homo sapiens) (UniProt P78324+Q08722). The assay is described as follows: CD47-SIRPalpha protein protein interaction - LANCE assay qHTS validation (AID 1347057; active = well fitted curve in the direction sought with a large enough effect in the signal ratio, with a control signal flat, not every such curve was filed as active; the % refers to the signal ratio; also: series mostly up to about 38 µM). A digest of the protocol:
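Inhibition of soluble CD47/SIRPalpha ectodomain association by titrated compounds, measured as 665/615 nm time-resolved FRET ratio after sequential 30 min room-temperature incubations.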
(TR-FRET usually uses a lanthanide donor and a delayed reading to cut background.)

For assay [17], the target named is T1, Tyrosine-protein phosphatase non-receptor type substrate 1 (Homo sapiens) + Leukocyte surface antigen CD47 (Homo sapiens). The assay is described as follows: CD47-SIRPalpha protein protein interaction - HTRF assay qHTS validation (AID 1347058; active = well fitted curve in the direction sought with a large enough effect in the signal ratio, not every such curve was filed as active; the % refers to the signal ratio; also: series mostly up to about 38 µM). An outline of the steps:
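Soluble extracellular domains (6His-CD47, Avi-tag-biotinylated SIRPalpha) in PBS pH 7.4 with 0.05% IGEPAL CA-630. Compounds were preincubated 30 min at RT with CD47 and anti-His-Eu, then SIRPalpha and SAV-XL665 were added. TR-FRET 665/615 ratio.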

Assay [18] shares this target. As to the kind of experiment: CD47-SIRPalpha protein protein interaction - Alpha assay qHTS validation (AID 1347059).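 Also: bead proximity luminescence from CD47 binding SIRPalpha after compound preincubation with SIRPalpha.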 A digest of the protocol: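 SIRPalpha-biotin 25 nM + cpd, 30 min RT, dark; add CD47-His 12.5 nM, 30 min; add Ni-NTA/SAV beads 10 ug/mL, 30 min; AlphaScreen. Buffer PBS pH 7.4 + 0.05% IGEPAL CA-630. Non-biotinylated SIRPalpha as control inhibitor.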

The nature of assay [19]: qHTS of pediatric cancer cell lines to identify multiple opportunities for drug repurposing: Primary screen for U-2 OS cells (AID 1347096). Also: nearly all actives have a fitted effect of over 50% in size. A digest of the protocol: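 Viability after 48 h compound treatment at 37C, 500-1,000 cells/well, read as ATP luminescence with CellTiter-Glo. Primary screens used 11-point (MIPE, 0.78 nM-46 µM) or 8-point (NPC, 0.59 nM-46 µM) final concentrations; follow-up screens used 11-point dilutions.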

SMILES strings stand for the structures. “And” between values parts separate entries of the source, which are not always exact repeats. Equal values may be shown once. Inconclusive results are not listed. The source holds several records for some structures; these can differ, active in one and inactive in another. The source made the active and inactive calls. Unless noted, calls follow the shape of the dose curve; as a rule, active = well fitted curve in the direction sought with a large enough effect; inconclusive = small, poorly fitted or top-dose-only effect, or another doubt; inactive = no such curve, though single readings can be large; an effect the other way counts as inactive or inconclusive.

T1 sequence (P78324 whole entry, looked up, the tested form may be a part): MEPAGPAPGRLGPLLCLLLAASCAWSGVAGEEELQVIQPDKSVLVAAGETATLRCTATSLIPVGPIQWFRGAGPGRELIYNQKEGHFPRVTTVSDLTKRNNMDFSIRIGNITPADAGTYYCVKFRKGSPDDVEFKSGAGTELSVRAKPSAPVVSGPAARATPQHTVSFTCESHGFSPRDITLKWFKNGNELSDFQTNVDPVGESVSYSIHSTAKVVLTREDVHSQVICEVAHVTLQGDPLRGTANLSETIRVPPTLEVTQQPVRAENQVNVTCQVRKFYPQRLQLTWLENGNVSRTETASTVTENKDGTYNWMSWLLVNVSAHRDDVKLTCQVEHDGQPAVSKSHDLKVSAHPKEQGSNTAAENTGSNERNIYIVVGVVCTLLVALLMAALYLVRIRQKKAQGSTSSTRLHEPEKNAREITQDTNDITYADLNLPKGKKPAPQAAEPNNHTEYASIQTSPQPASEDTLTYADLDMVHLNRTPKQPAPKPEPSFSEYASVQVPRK
T1 sequence (Q08722 whole entry, looked up, the tested form may be a part): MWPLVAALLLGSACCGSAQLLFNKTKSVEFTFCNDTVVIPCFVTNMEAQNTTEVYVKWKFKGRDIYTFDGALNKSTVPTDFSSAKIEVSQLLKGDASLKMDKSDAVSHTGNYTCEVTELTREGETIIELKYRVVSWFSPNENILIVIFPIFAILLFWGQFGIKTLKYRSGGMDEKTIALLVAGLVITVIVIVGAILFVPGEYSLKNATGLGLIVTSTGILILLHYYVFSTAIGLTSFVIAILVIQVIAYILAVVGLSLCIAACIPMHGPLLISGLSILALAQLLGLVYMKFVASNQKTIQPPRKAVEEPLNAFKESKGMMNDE
Parathyroid hormone/parathyroid hormone-related peptide receptor (Homo sapiens), sequence (Q03431 whole entry, looked up): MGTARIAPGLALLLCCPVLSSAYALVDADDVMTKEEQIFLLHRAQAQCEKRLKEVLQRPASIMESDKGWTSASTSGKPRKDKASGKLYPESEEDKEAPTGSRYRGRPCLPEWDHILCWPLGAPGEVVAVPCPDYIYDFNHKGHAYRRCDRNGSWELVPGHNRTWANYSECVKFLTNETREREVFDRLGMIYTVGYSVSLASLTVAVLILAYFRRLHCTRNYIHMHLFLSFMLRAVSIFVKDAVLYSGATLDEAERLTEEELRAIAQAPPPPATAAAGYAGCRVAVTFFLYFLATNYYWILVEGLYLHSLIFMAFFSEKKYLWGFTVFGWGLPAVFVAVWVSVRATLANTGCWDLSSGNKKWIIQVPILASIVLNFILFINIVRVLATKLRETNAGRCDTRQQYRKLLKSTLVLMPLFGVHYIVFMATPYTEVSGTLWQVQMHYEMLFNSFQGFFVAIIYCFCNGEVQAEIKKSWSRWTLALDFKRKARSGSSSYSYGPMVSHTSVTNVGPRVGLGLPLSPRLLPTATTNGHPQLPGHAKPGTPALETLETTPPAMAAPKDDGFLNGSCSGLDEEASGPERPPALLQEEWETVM
Atrial natriuretic peptide receptor 2 (Homo sapiens), sequence (P20594 whole entry, looked up): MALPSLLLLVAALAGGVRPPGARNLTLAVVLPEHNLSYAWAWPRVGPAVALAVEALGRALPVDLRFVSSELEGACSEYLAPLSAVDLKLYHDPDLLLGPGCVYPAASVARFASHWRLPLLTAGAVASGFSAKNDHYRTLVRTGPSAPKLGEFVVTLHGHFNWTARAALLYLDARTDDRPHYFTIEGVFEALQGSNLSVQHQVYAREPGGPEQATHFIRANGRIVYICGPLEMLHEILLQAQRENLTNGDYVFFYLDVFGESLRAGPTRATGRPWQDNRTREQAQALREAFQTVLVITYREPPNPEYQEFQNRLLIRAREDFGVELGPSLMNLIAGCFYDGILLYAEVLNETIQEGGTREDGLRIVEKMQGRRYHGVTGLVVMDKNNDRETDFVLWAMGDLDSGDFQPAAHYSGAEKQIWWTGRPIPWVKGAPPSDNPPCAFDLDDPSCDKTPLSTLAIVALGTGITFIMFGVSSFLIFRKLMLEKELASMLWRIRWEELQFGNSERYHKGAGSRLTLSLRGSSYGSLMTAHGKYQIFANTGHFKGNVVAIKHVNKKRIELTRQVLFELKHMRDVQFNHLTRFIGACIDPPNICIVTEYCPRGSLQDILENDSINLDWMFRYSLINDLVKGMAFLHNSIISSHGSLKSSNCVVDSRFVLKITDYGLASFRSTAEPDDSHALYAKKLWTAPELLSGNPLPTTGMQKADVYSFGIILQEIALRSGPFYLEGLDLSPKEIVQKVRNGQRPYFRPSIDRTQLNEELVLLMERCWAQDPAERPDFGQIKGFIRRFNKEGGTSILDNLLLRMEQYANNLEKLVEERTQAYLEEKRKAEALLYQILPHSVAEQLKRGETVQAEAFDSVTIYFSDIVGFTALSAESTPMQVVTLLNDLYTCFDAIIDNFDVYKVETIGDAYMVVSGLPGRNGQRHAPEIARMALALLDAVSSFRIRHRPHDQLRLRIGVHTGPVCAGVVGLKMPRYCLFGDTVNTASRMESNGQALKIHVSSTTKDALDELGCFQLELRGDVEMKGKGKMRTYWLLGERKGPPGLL

Consider `CCCCCN(C)CCC(O)(P(=O)(O)O)P(=O)(O)O`, for which the Potency result in assay [1], in [4], in assay [5], in assay [6], in assay [7] and in assay [8] was “inactive” each time. Moreover, the Potency result in assay [9], in assay [10] and in assay [11] was “inactive” each time. Further, the result in [2] and in assay [3] was inactive.

Regarding `COc1ccc(Cc2ccc(NC(N)=O)cc2)cc1-c1cccc(Cl)c1`, the Potency result in assay [12], in [4], in [8] and in [9] was “inactive” throughout. For the same compound, the Potency in [13] was 18.7 µM (active); in [11] it was 16.6 µM (active).

Turning to `CC=C(C)C(=O)O[C@H]1C(C)=C[C@]23C(=O)[C@@H](C=C(CO)[C@@H](O)[C@]12O)[C@H]1[C@@H](C[C@H]3C)C1(C)C`, the Potency in assay [14] was 11.8 µM (active); in assay [6], 18.7 µM (active); in assay [15], 0.0148 µM (active); in [13], 4.69 µM (active); in [7], 24.3 µM (active); in assay [8], 14.8 µM (active). Moreover, the Potency in [9] was 0.296 µM (active). In addition, the Potency entry in assay [4] and in [10] was “inactive” each time.

As to `Clc1ccc(Cn2c(CN3CCCC3)nc3ccccc32)cc1`, the Potency entry in assay [1], in [14], in assay [5], in assay [6], in [13] and in assay [8] was “inactive” in each case. Moreover, the Potency result in assay [19] and in assay [11] was “inactive” each time. Further, the outcome in assay [16], in [17], in assay [18] and in assay [3] was inactive.

In the case of `CNC(=O)c1ccccc1Sc1ccc2c(C=Cc3ccccn3)n[nH]c2c1`, the Potency was 4.18 µM (active) in [12], 3.32 µM (active) in assay [13], 14.8 µM (active) in assay [9] and 16.6 µM (active) in assay [11]. Further, the Potency result in [19] was “inactive”.

As to `C=C1C(=O)OC(CCCCCCCC)C1C(=O)O` (stereo not drawn), the Potency entry in assay [14], in assay [4], in [5], in [15], in [7] and in assay [19] was “inactive” throughout. Moreover, in assay [6], the Potency is 20.9 µM (active).

In the case of `COC(=O)C1=CO[C@@H](O)[C@@H]2C(CO)=CC[C@@H]12`, the Potency entry in assay [12], in assay [4], in assay [15], in assay [7], in assay [19] and in assay [9] was “inactive” each time. Also, the Potency in assay [13] is 29.6 µM (active).

As for `CN(C)Cc1ccc(-c2nc3cccc4c3n2CCNC4=O)cc1`, the Potency entry in assay [12], in [4] and in assay [19] was “inactive” throughout. Also, the Potency was 11.8 µM (active) in assay [15], 11.8 µM (active) in assay [13], 16.6 µM (active) in assay [8] and 23.5 µM (active) in assay [11].

Consider `CO[C@H]1C=CO[C@@]2(C)Oc3c(C)c(O)c4c(O)c(c5c(c4c3C2=O)NC2(CCN(CC(C)C)CC2)N=5)=NC(=O)C(C)=CC=C[C@H](C)[C@H](O)[C@@H](C)[C@@H](O)[C@@H](C)[C@H](OC(C)=O)[C@H]1C`, for which the Potency result in assay [14], in [4], in assay [5], in assay [13], in [7] and in [8] was “inactive” in each case. Further, the Potency result in [9] and in assay [11] was “inactive” each time.

For the compound `CN(C)Cc1cccc(N=C(c2ccccc2)c2c(O)[nH]c3cc(C(=O)N(C)C)ccc23)c1`, the Potency entry in assay [14], in assay [4] and in assay [19] was “inactive” throughout. Moreover, the Potency in [5] was 2.96 µM (active); in assay [6], 18.7 µM (active); in assay [13], 14.8 µM (active); in assay [7], 15.3 µM (active); in assay [8], 18.7 µM (active); in assay [9], 11.8 µM (active). Besides, in [10], the Potency was 21.5 µM (active).

As to `COc1cc(Nc2ncc(F)c(Nc3ccc4c(n3)NC(=O)C(C)(C)O4)n2)cc(OC)c1OC`, the Potency in assay [12] was 2.59 µM (active) and 18.4 µM (active) and inactive; in assay [15], 14.8 µM (active); in assay [13], 0.418 µM (active); in [8], 4.18 µM (active); in [9] it was 0.935 µM (active). Moreover, the Potency entry in assay [4], in [7], in assay [19] and in assay [10] was “inactive” throughout.

Take `COC1CCC(N(C(=O)C2CCC(C)CC2)c2cc(C3=CCCCC3)sc2C(=O)O)CC1` (stereo not drawn): the Potency result in [12], in [4], in [7], in [19] and in assay [9] was “inactive” in each case. In addition, the Potency in assay [13] and in assay [11] was 23.5 µM (active) throughout.
